Compound activity as filed in PubChem.
NALP1 yeast inh = NALP1 inflammasome inhibitors in reconstituted yeast, colorimetric, S. cerevisiae, triplicate retest. S. cerevisiae NALP1/ASC/caspase-1 growth, X-gal OD620, 72 h. inhibition, % at 10 µM. hit rate 0.61% among 280,000. AID 2071, 2009; in the data active = inhibition mostly above about 24%, no sharp cut-off; inactive = mostly below about 32%
TIM10 inh = growth inhibitors of isogenic TIM10 control yeast, primary screen, counter-screen for tim10-1 yeast inhibitor project, luminescence, uHTS | S. cerevisiae TIM10 strain growth, BacTiter-Glo luminescence, 24 h | inhibition, % at 10 µM | hit rate 1.4% among 330,000;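 active = inhibition of 40% or more at the single tested concentration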;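 also: wild-type TIM10 isogenic control strain grown at permissive 25 °C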
NLRP3 yeast inh = NALP3 inflammasome inhibitors in reconstituted yeast, primary screen, luminescence, uHTS; Yeast reconstituted NLRP3/ASC/caspase-1, beta-gal luminescence, 24 h; inhibition, % at 10 µM; hit rate 0.39% among 330,000; AID 2825, 2010;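 active = inhibition of 50% or more; inactive = inhibition below 50%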;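 also: plate controls were induced DMSO wells for no effect and uninduced yeast grown without galactose for full effect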
SKKanGAS inh = S. pyogenes SKKanGAS growth inhibitors in kanamycin, primary screen, streptokinase expression inhibitor project, SKKanGAS strain, BacTiter-Glo luminescence; 6 h; inhibition, % at 7.5 µM; hit rate 1.3% among 300,000;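 active = mean replicate score, as percent of positive control median, at least 50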;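 also: strain carries kanamycin resistance gene driven by streptokinase promoter and grows in 40 µg/ml kanamycin; loss of luminescence reflects streptokinase promoter inhibition or plain growth inhibition; 0% = median of DMSO wells and 100% = positive control at its reference dose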
tim23-1 inh = growth inhibitors of tim23-1 mutant yeast, primary screen, luminescence, uHTS | S. cerevisiae tim23-1 growth, BacTiter-Glo luminescence, 24 h | AID 463212, 2010 | inhibition, % at 20 µM | hit rate 1.3% among 330,000;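 active = growth inhibition of the mutant yeast at or above 50%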;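 also: temperature-sensitive mutant grown at 25 °C; plate controls were DMSO-treated mutant yeast for no effect and medium wells lacking yeast for full effect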
tim10-1 inh = growth inhibitors of tim10-1 mutant yeast, primary screen, luminescence, uHTS; AID 463190, 2010; inhibition, % at 20 µM; hit rate 2.2% among 330,000; S. cerevisiae tim10-1 ts strain growth, BacTiter-Glo, 24 h;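 active = inhibition of at least 40%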;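 also: mutant grown at 25 °C; 0% = DMSO wells with yeast and 100% = wells holding no yeast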
TIM10 conf = growth inhibitors of wild-type TIM10 yeast, confirmation, counter-screen for tim10-1 synthetic lethality project, single concentration, luminescence, S. cerevisiae; shares compounds with TIM10 inh; S. cerevisiae tim10 strain growth, BacTiter-Glo luminescence, 24 h; inhibition, % at 10 µM; hit rate 63% among 4,600;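 active = inhibition of yeast growth at or above a set limit in either of two replicates at 10 µM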;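 also: this counterscreen used the strain with wild-type TIM10; 0% = yeast with DMSO and 100% = medium wells lacking yeast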
* = called active by the depositor; x = no result given. The list is not random: actives were taken first. Their share in the collection is about 4.9%.

SMILES	NALP1 yeast inh	TIM10 inh	NLRP3 yeast inh	SKKanGAS inh	tim23-1 inh	tim10-1 inh	TIM10 conf
COc1ccc(C(=O)/C=C2/Sc3cc4c(cc3N2C)OCO4)cc1	33	0	15	-4	13	9	x
OCc1c[nH]c(=S)n1CCOc1cccc(C(F)(F)F)c1	-7	-2	20	4	6	-7	x
COc1cc(C(C[N+](=O)[O-])c2c(C)[nH]c3ccccc23)ccc1O (configuration not stated)	6	29	10	8	25	26	x
COc1cccc2cc(-c3n[nH]c(=S)n3C)oc12	3	42*	23	-6	28	38	20
CCc1cccc(N=c2c([N+](=O)[O-])nn(-c3ccc(Cl)cc3)n2O)c1	7	46*	34	17	34	34	30
CCn1c(Cl)c(C=O)s/c1=N\S(=O)(=O)c1ccccc1	18	43*	-11	-17	27	34	1
O=C(O/N=C1/CCCc2occc21)c1ccc(Cl)cc1Cl	x	44*	1	22	14	23	38*
O=C(Nc1ccc(S(=O)(=O)N2CCOCC2)cc1)c1ccc(Cl)s1	7	41*	8	-1	33	36	30
O=C(NCc1c[nH]c2ccccc12)c1ccccc1	x	21	-2	1	14	10	x
O=C(Nc1ccc(S(=O)(=O)N2CCc3ccccc32)cc1)c1ccc2c(c1)OCO2	37	44*	14	26	27	33	47*
c1ccc(-c2onc3cc4c(cc23)OCCO4)cc1	5	44*	35	-3	-3	33	52*
COc1ccc(-c2sc(NC(C)=O)nc2-c2ccccc2)cc1	28	35	9	2	33	28	x
COCCCn1[nH]c2c3c(ccc2c1=O)C(=O)c1ccccc1C3=O	20	42*	4	21	41	33	47*
CCOC(=O)CC1=NN(c2ccccc2)C(=O)/C1=C\c1ccc(OC)cc1OC	0	48*	-11	4	47	36	29
COc1c2c(nc3occc13)C(CC=C(C)C)(OC)C(OC(C)=O)CC2 (configuration not stated)	2	46*	13	2	36	35	-17
CSC1=NC(=O)/C(=C/c2ccc(SC)cc2)S1	14	49*	16	-1	24	24	21
c1ccc(-c2nc(N3CCCCCC3)nc(-n3ccnc3)n2)cc1	18	48*	-4	86*	17	16	28
CCOc1ccc(-n2c(=O)c3sccc3n(CC(=O)NC3CCCCC3)c2=O)cc1	28	-10	9	0	-13	-12	x
O=C(CCCSc1nnc(Nc2ccccc2F)s1)N1CCOCC1	-28	-10	7	-4	2	22	x
CC1CN(CC(O)COC(c2ccc(Cl)cc2)c2ccc(Cl)cc2)CC(C)O1 (configuration not stated)	28	46*	9	-3	35	32	40*
N#Cc1ccc(C(=O)N(Cc2ccccc2)c2ccccc2)cc1	22	19	14	6	26	29	x
